PubChem BioAssay (EPA / NIEHS)
Values joined by “and” are separate entries in the source; they are usually repeats but may differ in a detail not shown here. Equal entries are not always repeated. The source holds several records for some structures; these can differ, active in one and inactive in another. Active and inactive are the calls of the source. The calls were made as follows: active = hit-call score of the fitted dose curve at least 0.9, where 1 is the maximum; inactive = score below 0.9.

Each molecule was assayed on Intercellular Adhesion Molecule 1 (ICAM1), ICAM1 (gene 3383) (assay: BSK_3C_ICAM1: BioMAP Diversity Plus: 3C Assay for Intercellular Adhesion Molecule 1 (ICAM1) Biomarker Activity (AID 2283003)). Details: primary human endothelial cells (HUVEC); actives raise or lower the signal.
Description: BSK_3C is a cell-based, multiplexed-readout assay that uses umbilical vein endothelium, a human vascular primary cell, with measurements taken at 24 hours after chemical dosing in a 96-well plate.BSK_3C_ICAM1 is an assay component measured in the BSK_3C assay. It measures ICAM-1 antibody related to regulation of gene expression using ELISA technology.Data from the assay component BSK_3C_ICAM1 was analyzed into 1 assay endpoint. This assay endpoint, BSK_3C_ICAM1, was analyzed with bidirectional fitting relative to DMSO as the negative control and baseline of activity. Using a type of binding reporter, gain or loss-of-signal activity can be used to understand changes in the signaling as they relate to the gene ICAM1. Furthermore, this assay endpoint can be referred to as a primary readout, because this assay has produced multiple assay endpoints where this one serves a signaling function. To generalize the intended target to other relatable targets, this assay endpoint is annotated to the cell adhesion molecules intended target family, where the subfamily is Immunoglobulin CAM.
The levels of cell surface (or secreted, indicated by the prefix "s") biomarker endpoints were measured by ELISA. Overt cytotoxicity to cells in confluent adherent cultures (all systems other than the BT system) was assessed by measuring total protein levels using sulforhodamine B (SRB) staining in parallel cultures at the time of biomarker measurements, indicated as SRB endpoints. For proliferation assays for adherent cell types, individual cell types are cultured at sub-confluence and relative cell numbers quantified by SRB staining at time points optimized for each system (48 h: 3C and CASM3C systems; 72 h: BT and HDF3CGF systems; 96 h: SAg system). SRB was performed by staining cells with 0.1% SRB after fixation with 10% TCA and reading wells at 560 nm.Viability and proliferation of PBMC (T cells) was quantified by Alamar Blue reduction for the SAg and BT systems. For PBMC viability (referred to as PBMC Cytotoxicity within the assay endpoint names), cells were plated (75,000/well in a 96-well plate) and then chemical samples added for 1 h before addition of activators, SEB and TSST-1 (20 ng/mL final concentration each). Cells were incubated for 90 h. Then, Alamar Blue (20 uL/well) (Invitrogen, Cat DAL1100) was added for 6 h, and the plates were read with a fluorescence microplate reader at 546/580 nm (excitation/emission). For PBMC proliferation, cells were plated and activated as above but incubated for only 16 h prior to addition of Alamar Blue. Plates were read after 6 h.

Row | SMILES | outcome | AC50
1 | CCC(C)(CC)c1cc(NC(=O)c2c(OC)cccc2OC)on1 | inactive | –
2 | CC(C)(c1ccccc1)c1ccc(O)cc1 | – | 36.4 µM (active)
3 | NS(=O)(=O)C(F)(F)C(F)(F)C(F)(F)C(F)(F)C(F)(F)C(F)(F)C(F)(F)C(F)(F)F | inactive | 56.8 µM (active) and 51.5 µM (active)
4 | CCNc1nc(NC(C)C)nc(SC)n1 | inactive | –
5 | CO/C=C(/C(=O)OC)c1ccccc1COc1cccc(C(F)(F)F)n1 | inactive | –
6 | C[C@]12CCC(=O)C=C1CC[C@@H]1[C@@H]2CC[C@@]2(C)[C@H]1CC[C@]2(C)O | inactive | –
7 | Cc1ccccc1O | inactive | –
8 | CC1=C2C[C@H]3[C@@H](CC=C4C[C@@H](O)CC[C@@]43C)[C@@H]2CC[C@]12O[C@@H]1C[C@H](C)CN[C@H]1[C@H]2C | inactive | –
9 | ClC(Cl)=C(c1ccc(Cl)cc1)c1ccc(Cl)cc1 | – | 34 µM (active)
10 | CCCN(CCC)N=O | inactive | –
11 | COS(=O)(=O)OC | inactive | –
12 | Cc1cc(-c2ccc(N)c(C)c2)ccc1N | inactive | –
13 | Clc1ccc(C(c2ccccc2Cl)C(Cl)(Cl)Cl)cc1 (stereo not given) | – | 21.7 µM (active)
14 | Oc1c(Cl)c(Cl)c(Cl)c(Cl)c1Cl | inactive | 33.7 µM (active)
15 | O=C(O)C(F)(F)C(F)(F)C(F)(F)C(F)(F)C(F)(F)C(F)(F)C(F)(F)C(F)(F)C(F)(F)F | inactive | 46.5 µM (active) and 58.4 µM (active)
16 | C=CC(N)=O | inactive | –
17 | O=C(NC(=O)c1c(F)cccc1F)Nc1cc(Cl)c(OC(F)(F)C(F)F)c(Cl)c1 | inactive | –
18 | O=NN(c1ccccc1)c1ccccc1 | inactive | –
19 | ClC1=C(Cl)[C@]2(Cl)[C@@H]3[C@H]4C[C@H]([C@@H]5O[C@H]45)[C@@H]3[C@@]1(Cl)C2(Cl)Cl | inactive | –

Row | SMILES | outcome | AC50
20 | Sc1ccccc1 | inactive | –
21 | CN(C)CCO | inactive | –
22 | Cc1ccc(O)c(C)c1 | inactive | –
23 | c1ccc(-c2ccccc2)cc1 | inactive | –
24 | CCCCCCOC(=O)c1ccccc1C(=O)OCCCCCC | inactive | –
25 | CCCCCCCCOC(=O)c1ccccc1C(=O)OCCCCCCCC | inactive | –
26 | Cc1cccc([N+](=O)[O-])c1 | inactive | –
27 | Oc1ccc(Cl)cc1Cl | inactive | –
28 | CCOC(=O)C(O)(c1ccc(Cl)cc1)c1ccc(Cl)cc1 | – | 37.9 µM (active)
29 | CCSC(=O)N(CC)C1CCCCC1 | inactive | –
30 | COc1ccc(O)c(C(C)(C)C)c1 | inactive | –
31 | CCCCCCCCCc1ccc(O)cc1 | – | 15.4 µM (active)
32 | O=S(=O)(O)C(F)(F)C(F)(F)C(F)(F)C(F)(F)C(F)(F)C(F)(F)F | inactive | –
33 | O=C(NC(=O)c1cc(F)c(F)cc1Cl)Nc1cc(F)ccc1N1CCC(C(=O)O)CC1 | inactive | –
34 | CCOCCOC(C)=O | inactive | –
35 | C[C@]12CCC(=O)C=C1CC[C@@H]1[C@@H]2CC[C@]2(C)C(=O)CC[C@@H]12 | inactive | –
36 | CCC(C)c1cc([N+](=O)[O-])cc([N+](=O)[O-])c1O (stereo not given) | inactive | –
37 | CCC(=O)O[C@H]1CC[C@H]2[C@@H]3CCC4=CC(=O)CC[C@]4(C)[C@H]3CC[C@]12C | – | 35.8 µM (active)
